Assay results from PubChem BioAssay.
Activity calls are given as the source filed them.

Key:
[1] = compounds binding Alexa647 anti-His antibody – biochemical, small-molecule microarray, 635 nm fluorescence, artefact control for SMM control protein annotation, primary screen (AID 1128); details: higher = more signal;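 also: score merges feature fluorescence with signal-to-noise for each printed compound spot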
[2] = test system: Human papillomavirus type 1a E7 protein (residues 1-88); test: HPV1a E7 small-molecule binders, primary screen, biochemical, small-molecule microarray, residues 1-88, 635 nm (AID 1129); details: small-molecule microarray binding, fluorescence 635 nm; higher = more signal
[3] = molecular target: Focal adhesion kinase 1 (Homo sapiens) (UniProt Q05397); test: PTK2 protein binding on printed compound slides – biochemical, small-molecule microarray, 635/667 nm fluorescence, BSA, DTT, primary screen (AID 1130); details: 635 nm fluorescence, higher = more signal;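 also: composite of spot emission at 667 nm and signal to noise over triplicate slides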
Focal adhesion kinase 1 (Homo sapiens), sequence (Q05397 whole entry, looked up): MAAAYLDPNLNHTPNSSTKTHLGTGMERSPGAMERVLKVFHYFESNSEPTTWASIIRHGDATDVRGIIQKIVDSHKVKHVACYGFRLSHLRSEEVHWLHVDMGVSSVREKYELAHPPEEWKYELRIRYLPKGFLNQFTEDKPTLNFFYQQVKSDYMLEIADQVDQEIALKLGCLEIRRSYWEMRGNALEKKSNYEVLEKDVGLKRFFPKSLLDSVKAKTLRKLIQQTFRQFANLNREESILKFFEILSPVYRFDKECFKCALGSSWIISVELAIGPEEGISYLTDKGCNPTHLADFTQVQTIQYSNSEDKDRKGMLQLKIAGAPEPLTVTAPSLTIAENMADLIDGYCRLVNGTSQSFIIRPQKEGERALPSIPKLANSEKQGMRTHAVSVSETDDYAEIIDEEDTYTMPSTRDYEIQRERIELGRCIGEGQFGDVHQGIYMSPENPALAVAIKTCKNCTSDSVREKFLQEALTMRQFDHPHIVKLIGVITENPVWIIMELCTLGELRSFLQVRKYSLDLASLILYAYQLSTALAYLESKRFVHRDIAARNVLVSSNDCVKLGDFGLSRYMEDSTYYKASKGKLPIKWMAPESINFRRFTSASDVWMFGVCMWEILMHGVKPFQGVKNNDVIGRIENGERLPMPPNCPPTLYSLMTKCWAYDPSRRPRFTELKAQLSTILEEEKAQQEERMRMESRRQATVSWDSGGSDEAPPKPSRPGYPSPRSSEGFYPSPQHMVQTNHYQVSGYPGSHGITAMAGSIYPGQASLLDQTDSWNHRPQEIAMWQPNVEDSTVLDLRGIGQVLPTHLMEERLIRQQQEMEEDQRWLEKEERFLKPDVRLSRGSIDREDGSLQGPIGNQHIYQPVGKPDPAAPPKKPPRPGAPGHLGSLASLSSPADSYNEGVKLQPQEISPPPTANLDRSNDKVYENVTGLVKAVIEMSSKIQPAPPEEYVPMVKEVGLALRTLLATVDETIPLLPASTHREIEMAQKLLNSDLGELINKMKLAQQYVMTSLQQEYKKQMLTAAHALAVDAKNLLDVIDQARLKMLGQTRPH

[4] = test system: Fibrinogen (Alexa647-labelled); test: Alexa647-fibrinogen binding to printed small molecules – biochemical, small-molecule microarray, 635/667 nm fluorescence, artefact control for SMM control-protein annotation, profiling panel (AID 1131); details: fibrinogen-A647 binding fluorescence, higher = more signal;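 also: z-score merges 667 nm fluorescence with per-spot signal-to-noise over triplicate slides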
[5] = molecular target: Follistatin (Homo sapiens) (UniProt P19883); test: FST protein binding to printed compounds – biochemical, small-molecule microarray, 635/667 nm fluorescence, primary screen (AID 1132); details: 635 nm fluorescence, higher = more signal
Follistatin (Homo sapiens), sequence (P19883 whole entry, looked up): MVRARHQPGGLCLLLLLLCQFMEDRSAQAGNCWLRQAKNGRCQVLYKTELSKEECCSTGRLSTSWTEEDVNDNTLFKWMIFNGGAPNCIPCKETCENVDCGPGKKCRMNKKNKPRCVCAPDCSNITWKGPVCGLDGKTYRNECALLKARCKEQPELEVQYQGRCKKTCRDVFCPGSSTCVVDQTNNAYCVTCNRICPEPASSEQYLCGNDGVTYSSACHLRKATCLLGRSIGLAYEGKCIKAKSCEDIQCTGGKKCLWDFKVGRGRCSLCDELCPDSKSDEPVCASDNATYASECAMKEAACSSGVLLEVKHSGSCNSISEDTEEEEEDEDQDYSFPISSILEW

[6] = molecular target: Fibroblast growth factor 2 (Homo sapiens) (UniProt P09038); test: basic fibroblast growth factor binding to printed compounds – biochemical, small-molecule microarray, 635/667 nm fluorescence, primary screen (AID 1133); details: FGF2, fluorescence 635/667, higher = more signal
Fibroblast growth factor 2 (Homo sapiens), sequence (P09038 whole entry, looked up): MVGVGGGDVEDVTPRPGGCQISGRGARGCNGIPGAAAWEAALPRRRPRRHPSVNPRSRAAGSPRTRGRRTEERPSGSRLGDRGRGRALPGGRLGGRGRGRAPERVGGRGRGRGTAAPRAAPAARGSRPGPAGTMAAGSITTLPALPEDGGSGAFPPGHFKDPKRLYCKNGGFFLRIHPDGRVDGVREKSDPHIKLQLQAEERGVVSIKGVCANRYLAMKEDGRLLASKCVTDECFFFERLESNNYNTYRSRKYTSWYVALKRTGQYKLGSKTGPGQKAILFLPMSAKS

[7] = JC-1 mitochondrial potential readout, lung cancer cells – cell-based, A549, JC-1 fluorescence, basal, 24 h, 100 nL, profiling panel (AID 1138); details: higher = more signal;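 also: A549 lung adenocarcinoma cells under basal conditions with no added stimulus; test concentration not given here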
Lefty1 = Lefty1 protein binding to printed compounds – biochemical, small-molecule microarray, 635/667 nm fluorescence, primary screen (AID 1139); details: fluorescence 635/667, higher = more signal
[8] = test system: wheat germ agglutinin (Triticum aestivum), Alexa647-labelled; test: Alexa647-WGA lectin binding to printed small molecules – biochemical, small-molecule microarray, 635/667 nm fluorescence, artefact control for SMM control-protein annotation, profiling panel (AID 1140); details: WGA-A647 binding, 635 nm fluorescence, higher = more signal;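 also: score merges 667 nm feature emission with signal to noise over triplicate slides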
[9] = molecular target: Luciferin 4-monooxygenase (Photinus pyralis) (UniProt P08659); test: inhibition of purified Photinus pyralis luciferase – biochemical, luminescence, purified enzyme, 2006 set, primary screen (AID 1141); details: purified firefly luciferase, SteadyGlo luminescence, 30 min; higher = more signal, called active from +8 up or from −8 down;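 also: cell-free assay with purified firefly luciferase at 100 ng per well in PBS; test concentration not given here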
Luciferin 4-monooxygenase (Photinus pyralis), sequence (P08659 whole entry, looked up): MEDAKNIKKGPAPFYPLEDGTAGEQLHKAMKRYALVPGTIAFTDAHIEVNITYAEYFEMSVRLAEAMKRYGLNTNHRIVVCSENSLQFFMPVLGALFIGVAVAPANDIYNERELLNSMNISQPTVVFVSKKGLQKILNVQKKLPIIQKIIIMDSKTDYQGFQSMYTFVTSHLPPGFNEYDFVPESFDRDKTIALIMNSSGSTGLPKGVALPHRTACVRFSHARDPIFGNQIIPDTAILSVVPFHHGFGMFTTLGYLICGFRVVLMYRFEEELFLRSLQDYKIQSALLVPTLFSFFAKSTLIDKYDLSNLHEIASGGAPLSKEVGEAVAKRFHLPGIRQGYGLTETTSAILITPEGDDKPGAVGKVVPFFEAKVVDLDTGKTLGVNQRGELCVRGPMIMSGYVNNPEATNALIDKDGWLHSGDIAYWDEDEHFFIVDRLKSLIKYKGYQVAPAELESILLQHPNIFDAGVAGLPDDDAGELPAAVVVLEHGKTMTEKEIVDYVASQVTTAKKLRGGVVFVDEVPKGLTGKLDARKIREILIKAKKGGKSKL

Row | Compound | composite z-score [1] | composite z-score [2] | composite z-score [3] | composite z-score [4] | composite z-score [5] | composite z-score [6] | z-score [7] | composite z-score (Lefty1) | composite z-score [8] | z-score [9]
1 | O=C1NC(=O)C2C1C=CC(C(O)c1ccccc1)N2Nc1ccc(Cl)cc1Cl (stereo not given) | 1.62 | 1.16 | 0.433 | 0.985 | 1.28 | 0.394 | -0.0329 | 1.4 | 0.763 | -1.44 (inactive)
2 | CN(C)CCCNC(=O)[C@@]1(c2ccc([N+](=O)[O-])cc2)CC(=O)N(C2CCCCC2)[C@@H]1c1ccc(CO)cc1I | 1.48 | 1.23 | 0.634 | 0.62 | 0.336 | 0.225 | -2.36 | 0.0773 | 0.701 | -0.907 (inactive)
3 | COC(=O)C(CC#Cc1ccc2c(c1)[C@]1(C(=O)N2)[C@H](C(=O)O)[C@H]2C(=O)O[C@H](c3ccccc3)[C@H](c3ccccc3)N2[C@@H]1c1ccc(O)cc1)C(=O)OC | 1.54 | -0.133 | -0.13 | -0.422 | -0.0501 | -0.328 | -0.573 | -0.574 | -0.163 | 0.217 (inactive)
4 | CCOC(=O)C=Cc1cc([N+](=O)[O-])ccc1O | -0.59 | -0.455 | -0.0779 | -0.429 | -0.907 | -0.652 | -2.31 | -0.83 | -0.0396 | 1.38 (inactive)
5 | C=C(CCCC)/C(=C/C[C@@H](OC(C)=O)c1ccccc1OCCO)c1cnc2ccccc2c1 | 1.46 | 0.356 | 0.0147 | 0.143 | 1.31 | 0.908 | 0.222 | 0.736 | 0.454 | -0.754 (inactive)
6 | O=C1NC(=O)C2C1C=CC(C(O)C(c1ccccc1)c1ccccc1)N2Nc1ccc(Cl)cc1Cl (stereo not given) | -0.138 | 1.15 | 0.682 | 0.852 | 0.896 | -0.301 | -0.815 | -0.0329 | 0.587 | 0.231 (inactive)
7 | O=C(NCC(F)(F)F)[C@@H]1c2ccccc2C(=O)N(C2CCCCC2)[C@H]1c1ccc(CO)cc1 | -0.216 | 0.402 | -0.013 | 0.403 | 0.173 | -0.179 | 0.221 | -0.63 | 0.807 | -0.128 (inactive)
8 | O=C1C2C=CC(C(O)c3c(F)cccc3Cl)N(Nc3ccccc3)C2C(=O)N1c1ccccc1 (stereo not given) | 0.397 | 1.26 | 0.471 | 1.03 | 1.24 | -0.0407 | 0.555 | 0.464 | 0.816 | 0.429 (inactive)
9 | CCOC(=O)C[C@H]1[C@H](OC(=O)Cc2ccc3c(c2)OCO3)[C@@H](NC(=O)c2ccc3ccccc3c2)c2cc(OCCCO)ccc2N1C(=O)c1ccccc1 | 0.638 | 0.878 | 0.675 | 0.823 | 0.375 | 0.111 | 1.84 | 0.593 | 0.271 | -1.05 (inactive)
10 | C=CCNC(=O)[C@H]1[C@@H]2C(=O)O[C@@H](c3ccccc3)[C@@H](c3ccccc3)N2[C@@H](c2ccc(OCCO)cc2)[C@]12C(=O)N(C(=O)OCCOC)c1ccccc12 | 2.75 | 1.25 | 0.389 | 0.962 | 1.33 | 1.53 | -0.134 | 0.807 | 0.789 | 0.122 (inactive)
11 | COc1ccc(CCN2C(=O)[C@@]3(c4ccc([N+](=O)[O-])cc4)CC(=O)N(C4CCCCC4)[C@@H]3c3ccc(CO)cc32)cc1 | 0.521 | -0.82 | 0.151 | -0.382 | 1.42 | 1.4 | -0.552 | 0.563 | -0.569 | 0.3 (inactive)
12 | COc1ccc(COC2OC[C@]3(C)[C@H]4C5=C(CN3C(=O)OC(C)(C)C)[C@H](C)C(CO)C(CO)C5CC[C@@H]24)cc1 (stereo not given in full) | 1.08 | 1.19 | 0.649 | 0.968 | 0.535 | -1.03 | 0.323 | -0.209 | 0.831 | 1.52 (inactive)
13 | C[N+](C)(C)CCCCNC(=O)[C@H]1C[C@H]2C(=O)N[C@@H](Cc3ccccc3)C(=O)N2[C@H]1c1ccc(O)cc1 | 1.94 | -0.304 | -0.452 | 0.451 | 1.34 | 0.971 | 0.079 | 0.985 | 0.496 | -1.27 (inactive)
14 | CC(C)(C)OC(=O)CC[C@]12N=C(c3ccc(OCCCO)cc3)O[C@H]1c1ccccc1N(CCS(=O)(=O)c1ccccc1)C2=O | 1.99 | 1.24 | 0.895 | 0.957 | 1.17 | 0.596 | 0.95 | 0.5 | 1.08 | -8.32 (active)
15 | CCOC(=O)[C@H]1C/C=C/C[C@H](C(=O)OCC)C(=O)O[C@H]2[C@@H](OC)O[C@H](CO)[C@@H](OC(=O)Nc3cccc(F)c3)[C@@H]2OC1=O | 1.82 | 0.712 | 0.154 | 0.966 | 0.247 | 0.0815 | -2.01 | 1.11 | 0.452 | -1.14 (inactive)
16 | COC(=O)[C@@]1(Cc2ccccc2)[C@H]2c3cc(C(=O)N(C)C)n(CCSCCO)c3C[C@H]2CN1C(=O)c1ccccc1 | 1.25 | 1.2 | 0.342 | 0.632 | -0.347 | -0.299 | 0.599 | -0.84 | 0.879 | 1.14 (inactive)
17 | CC(C)OC(=O)C=C1C[C@@H](c2ccccc2C(F)(F)F)O[C@@H](c2ccccc2C(F)(F)F)O1 | 0.209 | 0.737 | 0.554 | 0.183 | -0.0154 | 0.179 | 1.81 | 0.109 | 0.127 | 0.464 (inactive)
18 | CN(C)CCCCCCNC(=O)[C@@H]1C[C@@H]2C(=O)N[C@@H](CCCCN)C(=O)N2[C@@H]1c1cccc(OCCO)c1 | 3.24 | 1.31 | 2.31 | 1.01 | 1.45 | 1.59 | 1.08 | 1.66 | 1.62 | -1.61 (inactive)
19 | C=CC[C@@]1(C(=O)NCc2ccccc2)N=C(c2ccc(OCCCO)cc2)O[C@@H]1c1ccccc1N=[N+]=[N-] | 2.41 | 1.24 | 0.649 | 0.993 | 1.28 | 0.281 | 0.444 | 0.11 | 1 | -8.72 (active)
20 | CCC(CC)C(O)C1C=CC2C(=O)N(C)C(=O)C2N1Nc1ccccc1 (stereo not given) | 1.02 | 1.08 | 0.43 | 0.964 | 0.895 | -0.194 | -0.513 | 0.434 | 1.1 | -0.445 (inactive)
21 | [N-]=[N+]=NCc1ccccc1[C@H]1OC(c2ccc(OCCCO)cc2)=N[C@@]1(Cc1ccccc1)C(=O)NCc1ccccc1 | 0.517 | 1.17 | 0.365 | 0.954 | 1.13 | 0.0948 | 1.2 | -0.352 | 0.468 | -0.658 (inactive)
22 | CN1C(=O)C2C=CC(C(O)C3CCCCC3)N(Nc3ccc([N+](=O)[O-])cc3[N+](=O)[O-])C2C1=O (stereo not given) | 1.08 | 1.25 | 0.622 | 1.02 | 1.07 | 0.0734 | 1.37 | 0.182 | 0.497 | 0.799 (inactive)
23 | [N-]=[N+]=NCc1ccccc1C[C@]1(C(=O)O)N=C(c2ccc(OCCCO)cc2)O[C@H]1c1ccccc1N=[N+]=[N-] | 0.906 | 1.19 | 0.532 | 0.985 | 1.1 | 0.582 | -1.17 | 0.354 | 1.2 | -13.8 (active)
24 | COCCOC(=O)N1C(=O)[C@@]2(c3cc(C#CC4=CCCCC4)ccc31)[C@H](c1ccc(O)cc1)N1[C@H](c3ccccc3)[C@H](c3ccccc3)OC(=O)[C@H]1[C@@H]2C(N)=O | 0.711 | 1.08 | 0.334 | 0.644 | 1.32 | 1.57 | -0.858 | 1.23 | 0.766 | -1.37 (inactive)
25 | C=CCC(OC(C)=O)[C@@H]1[C@@H](N(Cc2cccc3ccccc23)C(=O)c2ccc(-c3ccccc3)cc2)c2cc(OCCCO)ccc2N1C(=O)Cc1ccc(OC)cc1 (stereo not given in full) | 0.364 | -0.128 | 0.179 | 0.603 | 0.652 | -0.0199 | 1.06 | 0.246 | 0.281 | 0.912 (inactive)
26 | C=CCOC(=O)[C@H]1[C@@H]2C(=O)O[C@@H](c3ccccc3)[C@@H](c3ccccc3)N2[C@@H](c2ccc(OCCOC(=O)[C@@H]3C[C@@H]4C(=O)N[C@@H](CCCCN(C)C)C(=O)N4[C@@H]3c3ccc(O)cc3)cc2)[C@]12C(=O)Nc1ccc(I)cc12 | 2.26 | 1.22 | 0.565 | 0.733 | 1.16 | 1.57 | -1.63 | 1.54 | 0.81 | -4.39 (inactive)
27 | COC(=O)C=C(CC(O)c1cccc(Cl)c1)OC (stereo not given) | 1.14 | 1.15 | 0.0918 | 0.6 | -0.431 | -0.0579 | -0.252 | -0.492 | 1.04 | 0.699 (inactive)
28 | CC(C)C[C@@H]1NC(=O)[C@@H]2C[C@H](C(=O)NCCCCCN)[C@H](c3cccc(OCCO)c3)N2C1=O | 1.19 | 1.04 | 1.13 | 0.93 | 0.555 | 0.591 | 1.18 | 0.288 | 1.13 | -1.21 (inactive)
